# Assay results: PubChem BioAssay (NCI)
# Compounds without any hit were thinned out: in the full panel of roughly 83,000, 20% have a hit.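 Plates (96-well) were seeded with cells, treated with compound at one concentration, and incubated for 48 hours before percent growth was determined.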 Unmarked numbers belong to inactive results. Calls of active or inactive are those of the source. The calls were made as follows: active = growth percent below 10; inactive = the rest.
# Assays:
# Assay in all cases: NCI-60 one-dose screen, 48 h (100 = growth as untreated, 0 = no growth, -100 = all killed)
# Conditions in all cases: 10 µM unless noted
# HCT-15 colon = test system: HCT-15 colon
# HT29 colon = test system: HT29 colon
# SNB-75 CNS = test system: SNB-75 CNS
# SNB-19 CNS = test system: SNB-19 CNS
# U251 CNS = test system: U251 CNS
# PC-3 prostate = test system: PC-3 prostate
# SK-MEL-5 melanoma = test system: SK-MEL-5 melanoma
# UACC-62 melanoma = test system: UACC-62 melanoma
# LOX IMVI melanoma = test system: LOX IMVI melanoma
# SK-MEL-28 melanoma = test system: SK-MEL-28 melanoma
# SK-MEL-2 melanoma = test system: SK-MEL-2 melanoma
# EKVX NSCLC = test system: EKVX NSCLC
# SN12C renal = test system: SN12C renal
# UO-31 renal = test system: UO-31 renal
# TK-10 renal = test system: TK-10 renal
# ACHN renal = test system: ACHN renal
# CAKI-1 renal = test system: CAKI-1 renal
# A498 renal = test system: A498 renal
# CCRF-CEM leukemia = test system: CCRF-CEM leukemia
# MOLT-4 leukemia = test system: MOLT-4 leukemia
SMILES,growth (HCT-15 colon),growth (HT29 colon),growth (SNB-75 CNS),growth (SNB-19 CNS),growth (U251 CNS),growth (PC-3 prostate),growth (SK-MEL-5 melanoma),growth (UACC-62 melanoma),growth (LOX IMVI melanoma),growth (SK-MEL-28 melanoma),growth (SK-MEL-2 melanoma),growth (EKVX NSCLC),growth (SN12C renal),growth (UO-31 renal),growth (TK-10 renal),growth (ACHN renal),growth (CAKI-1 renal),growth (A498 renal),growth (CCRF-CEM leukemia),growth (MOLT-4 leukemia)
COc1cc2c(=O)[nH]c3cc([N+](=O)[O-])ccc3c2cc1[N+](=O)[O-],46%,30.6%,36.5%,58.3%,37.8%,55.2%,41.3%,41.4%,36.7%,78.5%,86.1%,48.3%,52.6%,19.6%,52.1%,21.8%,45.7%,-2.09% (active),46.5%,9.72% (active)
C/C=C/C1OC23CCCCC2C(C#N)(C(=N)O3)C1(C#N)C#N (stereo not given),85%,109%,85.9%,101%,102%,98.1%,99.1%,87%,81.9%,109%,107%,106%,93.7%,76.2%,103%,94.1%,81.2%,118%,81.2%,95%
CC(C)[C@H]1CCC2=C3CC[C@]45OC(=O)[C@@]6(CCC(C)(C)C[C@H]64)CC[C@@]5(C)[C@]3(C)CC[C@@]21C,85.8% [100 µM],42.2% [100 µM],30.4% [100 µM],71.6% [100 µM],66.5% [100 µM],39.3% [100 µM],42.6% [100 µM],59.3% [100 µM],78.8% [100 µM],87.4% [100 µM],74.9% [100 µM],88.3% [100 µM],70.6% [100 µM],67.9% [100 µM],101% [100 µM],72.4% [100 µM],53.7% [100 µM],103% [100 µM],49.7% [100 µM],26.5% [100 µM]
O=C(Oc1ccc(Cl)cc1[N+](=O)[O-])Oc1ccc(Cl)cc1[N+](=O)[O-],106%,107%,108%,115%,99%,88.5%,120%,113%,111%,106%,103%,108%,107%,88.8%,120%,108%,104%,154%,102%,97.8%
COc1cc2c(cc1OCCCCCOc1ccc(-n3c(C)nc4ccccc4c3=O)cc1)N=C[C@@H]1CCCN1C2=O,9.39% (active),-1.24% (active),-80.9% (active),1.38% (active),3.85% (active),4.39% (active),-79.6% (active),-74% (active),-32.2% (active),-66.8% (active),-8.38% (active),-26.5% (active),12.7%,2.91% (active),-28.2% (active),9.23% (active),4.3% (active),-71.9% (active),-38.3% (active),-31.2% (active)
CC(C)C1=NOC(=O)C1=Cc1cn(-c2ccco2)nc1-c1ccccc1,77.8%,86.3%,80.8%,89.8%,75.6%,78%,95.3%,87.6%,39.3%,99%,113%,99.6%,87.4%,71.5%,110%,92.3%,73.8%,98.6%,32.9%,20.7%
